Shh pathway inh = Sonic Hedgehog pathway inhibition. Shh-LIGHT2 Gli-luciferase reporter, 30 h. inhibition, % (no concentration beside the values). 22,000 tested, 2.1% active. AID 2313;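 active = mean inhibition across valid replicates above about 65%, limit read from the data; inconclusive = mean under the limit, yet half or more replicates past it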;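 note: pathway switched on by Shh-conditioned medium diluted 1 in 25 in low serum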
BJeLR viab HTS = lowers viability of BJeLR cells; BJeLR fibroblasts viability, CellTiterGlo ATP luminescence, 48 h; HRASV12, hTERT and SV40 LT/ST transformed; viability loss activity score, % (concentration not given with the values); 30,000 tested, 0.64% active; AID 2275; in the data active = viability loss activity score above about 50%; inconclusive = no clear call, values can overlap the other calls; inactive = below about 35%;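 note: higher score means fewer live cells and less ATP luminescence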
* marks the source's active call; other numbers are inactive results. The entries come from a sample that favours hits as a whole.

Results for C[C@H]1O[C@@H](O[C@H]2[C@@H](O)C[C@H](O[C@H]3[C@@H](O)C[C@H](O[C@H]4CC[C@@]5(C)[C@H](CC[C@@H]6[C@@H]5C[C@@H](O)[C@]5(C)[C@@H](C7=CC(=O)OC7)CC[C@]65O)C4)O[C@@H]3C)O[C@@H]2C)C[C@H](O)[C@@H]1O ?
Shh pathway inh: -20; BJeLR viab HTS: 99*

What do the screens show for `CC1CC[C@]2(C(=O)OC3OC(COC4OC(CO)C(O)C(O)C4O)C(O)C(O)C3O)CC[C@]3(C(=O)O)C(=CCC4[C@@]5(C)CC[C@H](OC6OC(C)C(O)C(O)C6O)C(C)(C)C5CC[C@]43C)C2C1C` (some centres not stated)?
Shh pathway inh: 32; BJeLR viab HTS: 0

Results for O=C(C(C(=O)N1CCCCC1)C12CC3CC(CC(C3)C1)C2)N1CCCCC1 ?
BJeLR viab HTS: -3

Results for CC1(C)C(c2ccccc2)=[N+]([O-])C(c2ccc(Br)cc2)N1O (configuration not stated) ?
BJeLR viab HTS: 0

Results for C[C@H](CO)N1C[C@H](C)[C@H](CN(C)S(=O)(=O)c2cn(C)cn2)Oc2c(NS(C)(=O)=O)cccc2C1=O ?
Shh pathway inh: -3; BJeLR viab HTS: 1

Results for COc1ccccc1NC(=O)C1C=C2C=CC=CC2OC1=Nc1ccccc1F (configuration not stated) ?
Shh pathway inh: 11; BJeLR viab HTS: -8

Results for CC(=O)N1c2ccccc2C(C)(c2ccccc2)CC1(C)C (configuration not stated) ?
Shh pathway inh: -3; BJeLR viab HTS: 0

How did CC(=O)O[C@@H]1[C@@H](O)[C@@H](O)[C@H](Oc2c(-c3ccc(O)cc3)oc3cc(O[C@@H]4O[C@@H](C)[C@H](O)[C@@H](O)[C@H]4O)cc(O)c3c2=O)O[C@H]1C do in these assays?
Shh pathway inh: -8

What do the screens show for `C[C@H](CO)N1C[C@H](C)[C@H](CN(C)S(=O)(=O)c2ccc(Cl)cc2)Oc2c(NC(=O)Nc3ccccc3)cccc2C1=O`?
Shh pathway inh: 117*; BJeLR viab HTS: -7

What do the screens show for `Cc1c(-c2ccccc2)[n+](=O)c(-c2ccc(Br)cc2)c(C)n1[O-]`?
Shh pathway inh: 67*; BJeLR viab HTS: -2

What do the screens show for `Cc1noc(C)c1NC(=O)Nc1ccc2c(c1)C(=O)N([C@H](C)CO)C[C@H](C)[C@H](CN(C)S(=O)(=O)c1ccccc1)OCCCC[C@@H](C)O2`?
Shh pathway inh: -20

Results for Cc1noc(C)c1NC(=O)Nc1cccc2c1O[C@@H](CN(C)C(=O)Nc1ccccc1)[C@@H](C)CN([C@@H](C)CO)C2=O ?
Shh pathway inh: 24; BJeLR viab HTS: -10

What do the screens show for `CO[C@@]12[C@H](COC(N)=O)C3=C(C(=O)C(C)=C(N)C3=O)N1C[C@@H]1N[C@@H]12`?
Shh pathway inh: 34; BJeLR viab HTS: 58*

What do the screens show for `CCN(CC)c1c(C#N)c(SCC(=O)c2cccs2)cc2c1CCCC2`?
Shh pathway inh: 81*; BJeLR viab HTS: 13

Results for COc1ccc(NC(=O)N(C)C[C@@H]2Oc3ccc(NS(C)(=O)=O)cc3CC(=O)N([C@H](C)CO)C[C@@H]2C)cc1 ?
Shh pathway inh: -15

What do the screens show for `C[C@@H]1CN([C@@H](C)CO)C(=O)c2cccc(NC(=O)c3ccncc3)c2O[C@H]1CN(C)S(=O)(=O)c1ccccc1`?
Shh pathway inh: 13; BJeLR viab HTS: 5

Results for CSc1nsc(SC)c1C(=O)NC(=O)N1CCSCC1 ?
BJeLR viab HTS: 1

How did CN(C)c1ccc(C(=C2C=CC(=[N+](C)C)C=C2)c2ccc(N(C)C)cc2)cc1 do in these assays?
Shh pathway inh: 97*; BJeLR viab HTS: 127*

What do the screens show for `NNC(=O)c1cc2c(s1)-c1ccccc1CC2`?
Shh pathway inh: -64; BJeLR viab HTS: -1

How did CCOC(=O)c1c(NC(=O)N2CCOc3ccc(Cl)cc32)sc2c1CCCC2 do in these assays?
BJeLR viab HTS: 1

What do the screens show for `COc1c(O)c(C(=O)/C=C\c2ccccc2)c(OC)c(OC)c1OC`?
Shh pathway inh: -20; BJeLR viab HTS: -4

Results for Cc1ccc(-c2cc(=O)c3ccc4ccccc4c3o2)cc1 ?
BJeLR viab HTS: 5

How did CCC(C)C1NC(=O)C(CC(C)C)NC(=O)C(CC(=O)O)NC(=O)C(C(C)C)NC(=O)C(CC(C)C)NC(=O)C(CC(C)C)NC(=O)C(CCC(N)=O)NC(=O)CC(CCCCCCCCCC(C)C)OC1=O (configuration not stated) do in these assays?
Shh pathway inh: 77*

Results for CCC(=O)NC(=S)Nc1cc(-c2nc3ccccc3o2)ccc1OC ?
BJeLR viab HTS: -9

Results for CO[C@@H]1CC(OC2CCC3(C)C(CCC45CCC(C6=CC(=O)OC6)C(C)(CCC43)C5=O)C2)O[C@H](C)[C@@H]1O[C@@H]1O[C@H](CO[C@@H]2O[C@H](CO)[C@@H](O)[C@H](O)[C@H]2O)[C@@H](O)[C@H](O)[C@H]1O (some centres not stated) ?
Shh pathway inh: -34; BJeLR viab HTS: 92*

Results for O=C(NCc1ccccc1)c1ccc2c(c1)N(Cc1ccccc1)CCS2 ?
BJeLR viab HTS: -6

What do the screens show for `CCN1C(=O)CCS(=O)(=O)c2ccccc21`?
BJeLR viab HTS: 2

What do the screens show for `CC(C)C[C@@H](NC(=O)OCC1c2ccccc2-c2ccccc21)C(=O)O`?
Shh pathway inh: -150; BJeLR viab HTS: 6

How did C=C1C(=O)OC2CC1C(OC(C)=O)C/C(C)=C\CC/C(C)=C\CC[C@]2(C)O (some centres not stated) do in these assays?
Shh pathway inh: 87*; BJeLR viab HTS: 11

How did CC(=O)OCC1(C)CC2[C@]3(CO[C@@]24CCC2[C@@]5(C)CC[C@H](O[C@@H]6OC[C@@H](O)[C@H](O)[C@H]6O)[C@@](C)(CO)C5CC[C@@]2(C)[C@]4(C)C[C@H]3O)[C@@H](O)C1 (some centres not stated) do in these assays?
Shh pathway inh: 76*; BJeLR viab HTS: 7

What do the screens show for `Cc1ccc(S(=O)(=O)c2ccc(C)cc2)cc1`?
Shh pathway inh: 7; BJeLR viab HTS: 0
